Data reported in PubChem BioAssay (Tox21).
Records with an inconclusive call do not appear. A call without a number means that no potency is given here. A number with no mark means an inactive call. Active and inactive are the calls of the source. Calls come from the whole dose curve; as a rule, active = well fitted cell-killing curve with a large enough effect in the repeat runs; inconclusive = weak or mixed curves; inactive = flat fitted curve, though single readings scatter.

assay: qHTS RealTime-Glo MT Cell Viability Assay in HepG2 cells - 16 hour (AID 1224885); settings: RealTime-Glo luminescence; series mostly up to 76.8 µM; note: nearly all actives have a fitted effect of over 50% in size
Source text: U.S. Tox21 Program National Center for Advancing Translational Sciences [NCATS] NIH Chemical Genomics Center [NCGC] U.S. Environmental Protection Agency [EPA] National Institutes of Environmental Health Sciences [NIEHS] National Toxicology Program [NTP] U.S. Food and Drug Administration [FDA] Tox21 Assay Overview: Measure of cell viability is critical in the cell-base assay. Analysis of cell viability is necessary for the characterization of cell responses to cytotoxic drugs and environmental stress. A RealTime-Glo MT Cell Viability Assay to monitor cell viability in real time of continues cell culture during 40 hours of compound treatment was used to screen Tox21 10K library compounds in HepG2 cells. The RealTime-Glo MT Cell Viability Assay is a nonlytic, homogeneous, bioluminescent method to measure cell viability in real time using a simple, plate-based method. The assay involves adding NanoLuc luciferase and a cell-permeant prosubstrate to cells in culture. Viable cells reduce the proprietary prosubstrate to generate a substrate for NanoLuc luciferase. This substrate diffuses from cells into the surrounding culture medium, where it is rapidly used by the NanoLuc Enzyme to produce a luminescent signal. The signal correlates with the number of viable cells, making the assay well suited for cytotoxicity studies.
Tox21 Assay Protocol Summary: The mixture of HepG2 cell suspension and reagents were dispensed at 600cells/6 ul/well in 1536-well tissue culture treated black solid bottom plates using a Multidrop dispenser. After the assay plates were incubated at a 37 C/5% CO2 incubator for 5 hours, 23 nL of compounds dissolved in DMSO, positive and negative controls was transferred to the assay plate by a pintool work station. The plates were incubated at 37 C for 40 hours. The luminescence intensity were measured at 0h, 8h, 16h, 24h, 32h and 40h time points using ViewLux plate reader during compound treatment.

Row | SMILES | Potency | activity change, negative = cytotoxic
1 | CC(C)c1ccccc1C(C)C | inactive | –
2 | CN(C)CC[C@@H](c1ccc(Br)cc1)c1ccccn1 | inactive | –
3 | CC(=O)c1ccc2c(c1)[C@H](NC(=O)c1ccc(F)cc1)[C@@H](O)C(C)(C)O2 | inactive | –
4 | Cc1cccc(C(C)(C)C)c1O | inactive | –
5 | Cc1ccccn1 | inactive | –
6 | c1ccc(OCc2ccc(CCCN3CCOCC3)cc2)cc1 | inactive | –
7 | N#CCCNCCC#N | inactive | –
8 | CCCCCCCC/C=C\CCCCCCCC(N)=O | inactive | –
9 | O=C(/C=C/c1ccc(O)c(O)c1)O[C@@H]1C[C@](O)(C(=O)O)C[C@@H](O)[C@H]1O | inactive | –
10 | CCCCOc1cc(C(=O)OCCN(CC)CC)ccc1N | inactive | –
11 | OCCC1CCCCN1 (stereo not given) | inactive | –
12 | Cc1cc(CC(=O)O)c(C)n1-c1ccc(Cl)cc1 | inactive | –
13 | O=C(C(=O)c1ccc(Br)cc1)c1ccc(Br)cc1 | – | -1.79% [at 15.8 µM]
14 | CC(=O)/C=C/C1C(C)=CCCC1(C)C (stereo not given) | inactive | –
15 | O=C(NS(=O)(=O)/C=C/c1cccs1)c1ccc(F)cc1Br | inactive | –
16 | CCC(C)N(C)C(=O)c1cc2ccccc2c(-c2ccccc2Cl)n1 (stereo not given) | inactive | –
17 | O=C(CC(=O)c1ccccc1)c1ccccc1 | inactive | –
18 | O=[N+]([O-])c1cccc(Cl)c1Cl | inactive | –
19 | O=c1c2ccccc2nnn1CCl | inactive | –
20 | Cc1ccc(C(C)c2ccc(C)c(C)c2)cc1C | inactive | –

Row | SMILES | Potency | activity change, negative = cytotoxic
21 | CN1CCN(C2=Nc3ccccc3Sc3ccc(Cl)cc32)CC1 | inactive | –
22 | N=C(N=C(N)N)N1CCOCC1 | inactive | –
23 | COc1cc(C(C)(C)C)c(O)c(C(C)(C)C)c1 | inactive | –
24 | O=C(c1ccccc1)c1ccc2n1CCC2C(=O)O (stereo not given) | inactive | –
25 | c1ccc(-c2nc[nH]c2-c2ccccc2)cc1 | inactive | –
26 | CC/C(=C\C(=N/O)C(N)=O)C(C)[N+](=O)[O-] (stereo not given) | inactive | –
27 | CCOC(=S)SSC(=S)OCC | inactive | –
28 | c1ccc(CNCc2ccccc2)cc1 | inactive | –
29 | C[C@@H](C1=C(CCN(C)C)Cc2ccccc21)c1ccccn1 | inactive | –
30 | CCCCOC(=O)c1ccccc1C(=O)OCC(CC)CCCC (stereo not given) | inactive | –
31 | Nc1ccc(C(=O)Nc2ccccc2N)cc1 | inactive | –
32 | CC(=O)SCc1ccco1 | inactive | –
33 | O=C(NN1CCCC1)NS(=O)(=O)c1ccc(Cl)cc1 | inactive | –
34 | Cc1occc1S | inactive | –
35 | COCCO | inactive | –
36 | COc1ccc(OC)c(OC)c1 | inactive | –
37 | CC(=O)c1c(C)c([N+](=O)[O-])c(C(C)(C)C)c([N+](=O)[O-])c1C | inactive | –
38 | O=C(O)C1CCC(C(=O)O)CC1 (stereo not given) | inactive | –
39 | CCN(CC)CCc1nc(-c2ccccc2)no1 | inactive | –
40 | CCCCCCCCCC=O | inactive | –
